Assay results published in PubChem BioAssay (Tox21).
Values joined by “and” are separate entries in the source; they are usually repeats but may differ in a detail not shown here. Identical values can stand only once. Inconclusive results are not listed. Active and inactive are the calls of the source. Unless noted, calls come from the whole dose curve; as a rule, active = well fitted curve in the direction sought with a large enough effect in the repeat runs; inconclusive = weak or mixed curves; inactive = no such curve, though single readings can be large; an effect the other way counts as inactive or inconclusive.

Columns and labels:
[1] = qHTS assay to identify small molecule agonists of the hypoxia (HIF-1) signaling pathway - cell viability counter screen (AID 1224844; calls by dose curve; note: nearly all actives have a fitted effect of over 50% in size)
Procedure, shortened: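 In this counter screen, HRE-bla ME-180 cell viability after 17 hrs of compound exposure at 37C was read by CellTiter-Glo luminescence, multiplexed with the beta-lactamase reporter measurement.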

[2] = qHTS assay to identify small molecule agonists of H2AX (AID 1224845; active = well fitted activation curve with a large enough effect in the signal ratio in the repeat runs, not every such curve was filed as active; the % refers to the signal ratio)
Procedure, shortened: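 Wild-type CHO-K1 cells plated overnight, then exposed 3 hr at 37C to compounds at 15 concentrations (0.76% DMSO). Lysed, then HTRF anti-pH2AX(S139)-cryptate/anti-H2AX-d2 detection after 24 hr at room temperature; emissions 665 and 620 nm.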

[3] = qHTS assay to identify small molecule agonists of the hypoxia (HIF-1) signaling pathway (AID 1224846; active = well fitted activation curve with a large enough effect in the signal ratio in the repeat runs, not every such curve was filed as active; the % refers to the signal ratio)
Procedure, shortened: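 ME-180 HRE-bla reporter cells; compounds in DMSO, 17 h at 37C; read-out beta-lactamase via CCF4-AM FRET.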

[4] = qHTS assay to identify small molecule agonists of H2AX - cell viability counter screen (AID 1224847; calls by dose curve; note: nearly all actives have a fitted effect of over 30% in size; note: potency is the fitted concentration of half-maximal effect)
Procedure, shortened: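 Cytotoxicity counter screen in wild-type CHO-K1 cells: a 3 hr compound treatment at 37C across 15 concentrations, followed by CellTiter-Glo luminescence to gauge viable cells.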

[5] = qHTS RealTime-Glo MT Cell Viability Assay in HepG2 cells - 24 hour (AID 1224867); note: nearly all actives have a fitted effect of over 50% in size
Procedure, shortened: (§1)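 HepG2 suspension premixed with RealTime-Glo reagents is plated at 600 cells per well and left 5 h at 37 C/5% CO2. Compounds in DMSO then go in, and bioluminescence reflecting viable cell number is recorded over 40 h.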

[6] = qHTS RealTime-Glo MT Cell Viability Assay in HEK293 cells - 32 hour (AID 1224868); note: top concentration of the series differs between compounds; nearly all actives have a fitted effect of over 50% in size
Procedure, shortened: (§2)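 Reads taken at 0, 8, 16, 24, 32 and 40 h from the same wells. HEK293 cells (600/well) carried RealTime-Glo reagents from seeding, with compound added after a 5 h settle at 37 C.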

[7] = qHTS RealTime-Glo MT Cell Viability Assay in HepG2 cells - 40 hour (AID 1224870); note: nearly all actives have a fitted effect of over 50% in size
Procedure, shortened: (§3)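 HepG2 cells mixed with RealTime-Glo MT reagents (NanoLuc plus cell-permeant prosubstrate) were seeded at 600 cells/well, incubated 5 h at 37 C/5% CO2, then pinned with compounds in DMSO; nonlytic luminescence tracked viability during 40 h treatment.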

[8] = A CellTox Green Cytotoxicity Assay to monitor cytotoxicity in HEK293 cells - 40 hour (AID 1224871); note: nearly all actives have a fitted effect of over 45% in size
Procedure, shortened: (§4)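 Real-time, in one plate: 600 HEK293 cells/well with dead-cell DNA dye, pinned compound after 5 h, 37 C incubation over 40 h; viable cells give no appreciable fluorescence.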

[9] = qHTS RealTime-Glo MT Cell Viability Assay in HEK293 cells - 16 hour (AID 1224872)
Procedure, shortened: as §2

[10] = qHTS RealTime-Glo MT Cell Viability Assay in HepG2 cells - 8 hour (AID 1224873); note: nearly all actives have a fitted effect of over 55% in size
Procedure, shortened: as §3

[11] = qHTS RealTime-Glo MT Cell Viability Assay in HEK293 cells - 40 hour (AID 1224874); details: RealTime-Glo luminescence; max response: stronger effect = lower value; note: nearly all actives have a fitted effect of over 50% in size
Procedure, shortened: (§5)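 Kinetic, non-lysing viability readout. Seed HEK293 (600/well) with reagent, incubate 5 h at 37 C/5% CO2, pin 23 nL compound in DMSO, incubate at 37 C, read luminescence at 0, 8, 16, 24, 32, 40 h.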

[12] = A CellTox Green Cytotoxicity Assay to monitor cytotoxicity in HEK293 cells - 24 hour (AID 1224875); note: nearly all actives have a fitted effect of over 45% in size
Procedure, shortened: as §4

[13] = A CellTox Green Cytotoxicity Assay to monitor cytotoxicity in HepG2 cells - 16 hour (AID 1224876); note: nearly all actives have a fitted effect of over 45% in size
Procedure, shortened: (§6)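 Cytotoxicity was tracked as dead-cell DNA fluorescence in HepG2 cells treated with test compounds at 37 C; each time-point value comes from one kinetic series spanning 0, 8, 16, 24, 32 and 40 h.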

[14] = qHTS RealTime-Glo MT Cell Viability Assay in HepG2 cells - 32 hour (AID 1224877); note: nearly all actives have a fitted effect of over 55% in size
Procedure, shortened: as §1

[15] = A CellTox Green Cytotoxicity Assay to monitor cytotoxicity in HepG2 cells - 24 hour (AID 1224878); note: nearly all actives have a fitted effect of over 45% in size
Procedure, shortened: as §6

[16] = A CellTox Green Cytotoxicity Assay to monitor cytotoxicity in HepG2 cells - 40 hour (AID 1224879); note: nearly all actives have a fitted effect of over 40% in size
Procedure, shortened: as §6

[17] = qHTS RealTime-Glo MT Cell Viability Assay in HEK293 cells - 0 hour (AID 1224880)
Procedure, shortened: as §5

[18] = qHTS assay to identify small molecule antagonists of the estrogen related receptor (ERR) signaling pathway from Tox21 library (AID 1224848); note: nearly all actives have a fitted effect of over 50% in size
Procedure, shortened: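 First, 2,000 ERR cells per well were plated and held 6 h at 37 C/5% CO2. Next, compounds in DMSO were pinned in and left 18 h at 37 C. Finally, ONE-Glo was added and luminescence read after 30 min at room temperature.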

[19] = qHTS assay to identify small molecule agonists of the estrogen related receptor (ERR) signaling pathway from Tox21 library (AID 1224849; calls by dose curve; note: nearly all actives have a fitted effect of over 15% in size); details: ERR reporter cell line, ONE-Glo luciferase, 18 h
Procedure, shortened: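 Luciferase activity in ERR pathway reporter cells served as the agonist readout; exposure lasted 18 h at 37 C, with ONE-Glo detection after 30 min at room temperature.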

[20] = A CellTox Green Cytotoxicity Assay to monitor cytotoxicity in HEK293 cells - 0 hour (AID 1224869); note: nearly all actives have a fitted effect of over 50% in size
Procedure, shortened: as §4
% is set by controls: 0 for no effect and ±100 for the full control effect.

CC12CCC(CC1)C(C)(C)O2
inactive: Potency [1] | Potency [2] | outcome [3] | Potency [4] | Potency [5] | Potency [6] | Potency [7] | Potency [8] | Potency [9] | Potency [10] | max response [11] -1.4% and 0.858% and 5.76% | Potency [12] | Potency [13] | Potency [14] | Potency [15] | Potency [16] | Potency [17]

O=C(Nc1ncc([N+](=O)[O-])s1)c1cccs1
inactive: Potency [1] | Potency [2] | Potency [18] | Potency [5] | Potency [6] | Potency [7] | Potency [8] | Potency [9] | Potency [10] | max response [11] -20.9% | Potency [12] | Potency [13] | Potency [14] | Potency [15] | Potency [16]
active: Potency [4] 24.7 µM | activity change, positive = activation ([19]; at 42.5 µM (top of the series)) 14.6%

Cc1ncc([N+](=O)[O-])n1CCO
inactive: Potency [1] | Potency [2] | Potency [4] | Potency [18] | activity change, positive = activation ([19]; at 42.5 µM (top of the series)) 4.15% | activity change, positive = activation ([19]; at 92.4 µM (top of the series)) 5.04% and 2.17% | Potency [5] | Potency [6] | Potency [20] | Potency [7] | Potency [8] | Potency [9] | Potency [10] | max response [11] 2.44% and 13.2% and 5.09% | Potency [12] | Potency [13] | Potency [14] | Potency [15] | Potency [16] | Potency [17]

CCCc1cc(=O)[nH]c(=S)[nH]1
inactive: Potency [1] | Potency [2] | Potency [4] | Potency [5] | Potency [6] | Potency [7] | Potency [8] | Potency [9] | Potency [10] | max response [11] 1.97% and 2.41% and 2.9% | Potency [12] | Potency [13] | Potency [14] | Potency [15] | Potency [16]

NC(CO)(CO)CO
inactive: Potency [1] | Potency [2] | outcome [3] | Potency [4] | Potency [5] | Potency [6] | Potency [7] | Potency [8] | Potency [9] | Potency [10] | Potency [12] | Potency [13] | Potency [14] | Potency [15] | Potency [16]

CN1CCC[C@H]1c1cccnc1
inactive: Potency [1] | Potency [2] | Potency [4] | Potency [5] | Potency [6] | Potency [20] | Potency [7] | Potency [8] | Potency [9] | Potency [10] | max response [11] -1.49% and 19.5% and 2.35% | Potency [12] | Potency [13] | Potency [14] | Potency [15] | Potency [16] | Potency [17]
